Screens as filed in PubChem.
IL-1B inflam inh: qHTS for Inhibitors of Inflammasome Signaling: IL-1-beta AlphaLISA Primary Screen. THP-1 LPS/ATP IL-1B secretion, AlphaLISA, 16 h; stronger effect = lower value. activity change, % at 57.5 µM. AID 743279, 2014. 4.7% of 360,000 active; in the data active = activity change below about -50%; inconclusive = mostly about -30% to -49%
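Secreted IL-1B measured by AlphaLISA bead assay after 16 h compound exposure of THP-1 cells; compounds (final up to 57.5 uM) added 1 h before LPS (250 ng/mL) and ATP (1.25 mM) stimulation; lower signal means less secretion.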
TDP1 block: qHTS Assay for Inhibitors of Tyrosyl-DNA Phosphodiesterase (TDP1) | AID 485290, 2010 | Potency, µM (series often up to 130 µM), for the others: at the top dose activity change, negative = inhibition, usual class: inhibitors | 0.28% of 350,000 active | recombinant TDP1, AlphaScreen DNA substrate cleavage | Tyrosyl-DNA phosphodiesterase 1 (Homo sapiens), Q9NUW8; also: potency is read from the fitted curve at half-maximal effect; nearly all actives have a fitted effect of over 40% in size
Target sequence (Q9NUW8 whole entry, looked up): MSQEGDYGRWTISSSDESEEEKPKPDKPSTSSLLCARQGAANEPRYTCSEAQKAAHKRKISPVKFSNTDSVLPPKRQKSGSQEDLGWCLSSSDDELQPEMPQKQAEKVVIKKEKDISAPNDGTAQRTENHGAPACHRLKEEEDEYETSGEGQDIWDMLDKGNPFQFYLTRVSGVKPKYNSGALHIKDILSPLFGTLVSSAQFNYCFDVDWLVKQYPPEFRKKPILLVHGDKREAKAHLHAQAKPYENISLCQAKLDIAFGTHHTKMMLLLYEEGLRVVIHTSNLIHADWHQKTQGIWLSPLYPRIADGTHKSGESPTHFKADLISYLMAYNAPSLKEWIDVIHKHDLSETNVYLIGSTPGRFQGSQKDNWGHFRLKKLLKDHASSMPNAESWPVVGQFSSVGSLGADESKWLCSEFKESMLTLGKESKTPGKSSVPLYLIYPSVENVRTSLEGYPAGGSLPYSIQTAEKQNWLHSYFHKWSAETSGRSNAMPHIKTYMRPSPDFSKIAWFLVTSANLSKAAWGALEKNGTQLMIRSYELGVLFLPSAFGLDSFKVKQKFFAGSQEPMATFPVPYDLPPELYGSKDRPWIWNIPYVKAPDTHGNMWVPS
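Tdp1 1 nM final; 15 min RT w/ cpd; substrate 15 nM, 5 min; beads 10 ug/ml, 10 min; AlphaScreen read. Neg ctrl: no enzyme.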
CtBP-E1A blk: qHTS Assay for Inhibitors of the CtBP/E1A Interaction | AlphaScreen GST-E1A/His-CtBP binding, 1536-well; stronger effect = lower value | activity change, % (no concentration beside the values) | 0.49% of 340,000 active; in the data active = activity change below about -65%; inconclusive = mostly about -30% to -63%
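Steps: dispense buffer (Tris pH 8.0, NaCl 300 mM, TCEP 1 mM, BSA, Tween 20); add 5X protein mix (GST-E1A, His-CtBP, 125 nM each); pin 23 nL compound; 2 h at 37 °C, dark; add 5X beads (50 ug/mL); 1 h; read.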
TDP1 cell CPT: qHTS for Inhibitors of human tyrosyl-DNA phosphodiesterase 1 (TDP1): qHTS in cells in presence of CPT. chicken DT40 Tdp1-/-;hTDP1 cells + 20 nM CPT, ATP luminescence, 48 h. Potency, µM (highest dose often 46.2 µM), for inactives: at the highest dose activity change, negative = growth inhibition, actives largely listed as inhibitors. 12% of 420,000 active. AID 686979, 2013; also: potency is read from the fitted curve at half-maximal effect; nearly all actives have a fitted effect of over 55% in size
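Cell growth measured by CellTiter-Glo luminescence after a minimum 48 h, 37 C compound exposure with 20 nM CPT in Tdp1-knockout DT40 cells stably expressing hTDP1, seeded 400/well; qHTS titration format.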
TDP1 cell noCPT: qHTS for Inhibitors of human tyrosyl-DNA phosphodiesterase 1 (TDP1): qHTS in cells in absence of CPT; Potency, µM (top dose mostly 46.2 µM), for the others: at the top dose activity change, negative = growth inhibition, actives largely listed as inhibitors; 15% of 420,000 active; DT40 Tdp1-/- hTDP1 cells, no CPT, ATP luminescence, 48 h; also: potency is read from the fitted curve at half-maximal effect; nearly all actives have a fitted effect of over 55% in size
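Stably hTDP1-transfected Tdp1-null chicken DT40 cells were treated with library compounds minus camptothecin and grown for at least 48 hr at 37 °C, after which cellular ATP was quantified by luminescence.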
Six1-Eya2 blk: qHTS Assay for Inhibitors of the Six1/Eya2 Interaction. Homeobox protein SIX1 (Homo sapiens) + Protein phosphatase EYA2 (Homo sapiens), …. AlphaScreen GST-Six1/His-Eya2 binding, biochemical; stronger effect = lower value. activity change, % (concentration not given with the values). 0.56% of 360,000 active. AID 651725, 2012; in the data active = activity change below about -65%; inconclusive = mostly about -30% to -63%
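Six1/Eya2 binding was read as AlphaScreen signal after compounds were pinned into GST-Six1 plus His-tagged Eya2 (5X stock 250/500 nM) in pH 8.0 Tris/NaCl/TCEP buffer, beads added, then incubated 1 h, 37 C, dark.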
An asterisk follows results filed as active; ? = inconclusive; nt = no result shown; [ ] = dose if it differs, or a comment. Shown are actives, neighbours in structure and some others; about 18% of the full set was active somewhere. Unless noted, calls follow the shape of the dose curve; as a rule, active = well fitted curve in the direction sought with a large enough effect; inconclusive = small, poorly fitted or top-dose-only effect, or another doubt; inactive = no such curve, though single readings can be large; an effect the other way counts as inactive or inconclusive. % is scaled to controls: 0 for no effect and ±100 for the full control effect.

SMILES	IL-1B inflam inh	TDP1 block	CtBP-E1A blk	TDP1 cell CPT	TDP1 cell noCPT	Six1-Eya2 blk
COC(CNC(=O)c1ccc2nc(-c3cccs3)c(-c3cccs3)nc2c1)OC	-51*	1%	36	18µM*	13µM*	-6
N#C/C(=C(/O)c1ccco1)c1nc2ccccc2s1	-18	2%	-15	?	15µM*	-6
CCOC(=O)c1[nH]c(C)c(CCC(=O)Nc2c(C)cc(C)cc2C)c1C	nt	5%	nt	?	21µM*	nt
CC(C)c1ccc(NS(=O)(=O)c2cccc3cccnc23)cc1	?	nt	-9	-23%	-14%	-24
CCOC(=O)c1ccc(N2C(=O)c3n[nH]c(-c4cccs4)c3C2c2ccc(C)cc2)cc1 (configuration not stated)	nt	2%	nt	1%	-2%	nt
COc1ccc(N2CCN(C(=O)c3oc4ccccc4c3NC(=O)CCc3cc(OC)no3)CC2)cc1	-22	12%	-24	?	-21%	-20
CCOc1ccccc1NC(=O)c1cccc(N2C(=O)CCC2=O)c1	23	4%[56.1 µM]	-4	-26%	-8%	5
CC(C)Cn1cnc2c(SCCc3ccccc3)nc(N)nc21	-9	nt	6	?	?	0
O=C(N/N=C/c1cccnc1)C1CCCN(S(=O)(=O)c2ccccc2)C1 (configuration not stated)	13	4%	4	-10%	-4%	-1
Cc1ccc(NC(=S)N2CCC(c3ccc(C)cc3)C2)cc1 (configuration not stated)	-16	5%	-2	?	?	0
COc1cc(N=Nc2cccc(S(N)(=O)=O)c2)c2ccccc2c1N	?	9%	-71*	?	18µM*	?
COc1ccccc1NC(=O)CN1CCN(CC(=O)Nc2ccc(S(N)(=O)=O)cc2)CC1	17	nt	nt	?	13µM*	7
COc1ccc(OC)c(/C=C/C(=O)c2ccc(Cl)cc2)c1	-89*	-6%	-5	18µM*	?	-1
CCCN1C(=O)/C(=C/c2ccc(C)s2)SC1=Nc1ccc(OC)cc1	-11	4%	-6	?	?	-13
Cc1nc(Nc2ccccc2)sc1C(=O)Nc1ccccc1	-65*	6%	0	21µM*	?	0
COC(=O)c1ccc(NC(=O)Nc2ccc([N+](=O)[O-])cc2)cc1	?	nt	nt	2.6µM*	2.3µM*	-1
CCOCCCNC(=O)NC(C)c1c(-n2cccc2)sc2c1CCN(CC)C2 (configuration not stated)	nt	4%	nt	13µM*	16µM*	nt
O=C(NCc1ccncc1)C(=O)Nc1nccs1	-2	4%	3	20%	16%	-1
CC1(C)C2CCC1(CS(=O)(=O)N1CCN(c3ccc(F)cc3)CC1)C(=O)C2 (configuration not stated)	13	3%	2	-10%	-9%	0
Cc1cc(C)n(-c2nc(NCCCN(C)C)c3c4c(sc3n2)COC(C)(C)C4)n1	-62*	8%	-1	0%	?	4
Cc1cc(OCC(=O)Nc2ccccn2)c2c(C)c(C)c(=O)oc2c1	15	0%	nt	-8%	-8%	1
CC(=O)c1ccc(NC(=S)N2CCN(c3cccc(Cl)c3)CC2)cc1	-24	-5%	1	?	?	-1
Cc1ccc(NC(=O)CN(C)C(=O)Cc2ccc(Cl)c(Cl)c2)cc1	-9	5%	1	29µM*	?	-2
N#Cc1cccc(NC(=O)Cn2cnc(S(=O)(=O)N3CCOCC3)c2)c1	10	1%	10	?	?	1
CC1=C(C(=O)N(C(C)C)C(C)C)CC(CC(=O)NCCN2CCOCC2)C(=O)N1Cc1ccc(C(C)(C)C)cc1 (configuration not stated)	?	nt	2	?	18µM*	-2
SMILES	IL-1B inflam inh	TDP1 block	CtBP-E1A blk	TDP1 cell CPT	TDP1 cell noCPT	Six1-Eya2 blk
CC(C)Cc1ccc(C(=O)Nc2ccc(Cc3ccncc3)cc2)o1	-91*	8%	-5	?	?	-5
CCCCN(CC)CCNC(=O)CNC(=O)Cn1ccc2ccccc2c1=O	-3	-3%	-1	5%	-3%	5
Cc1cccc(N2CCN(CCCNC(=O)c3nnc(Cc4c(F)cccc4Cl)o3)CC2C)c1 (configuration not stated)	nt	-4%[12.3 µM]	nt	23µM*	?	nt
CCOC(=O)c1ccc(NC(=O)CCC(=O)N2CCSc3ccccc32)cc1	nt	3%	nt	23µM*	13µM*	nt
Cc1ccccc1OCC(O)CNC1CCCC1 (configuration not stated)	11	nt	-5	-1%	-6%	-8
COCCNC(=O)Cn1cnc2sc(C)c(S(=O)(=O)N3CCN(c4ccccc4OC)CC3)c2c1=O	13	3%	-4	11%	-8%	-5
CCOC(=O)c1cc(-c2ccc(OC)c(S(=O)(=O)N3CCN(c4ccccc4)CC3)c2)on1	nt	3%	nt	16µM*	21µM*	nt
Cc1ccc[n+](CC(=O)/C=C2\N(C)c3ccccc3C2(C)C)c1	-3	0%	0	1.2µM*	1.6µM*	7
Cc1ccc(NCc2cccn2-c2nnc(N3CCCCCC3)s2)cc1	nt	12%	nt	?	16µM*	nt
CCCCCCC/C=N/Nc1nnc(Cc2ccccc2)c(=O)[nH]1	26	nt	-27	24%	0%	-23
COc1ccc(CNC(=O)C2Cc3c(-c4cccc(F)c4)ccnc3O2)cc1OC (configuration not stated)	-11	nt	-5	8.2µM*	?	2
CCC(=O)N1C(Cc2ccccc2)COC1(C)C (configuration not stated)	13	3%	12	11%	-2%	15
CCN(CC)c1ccc(CNc2ccc3c(c2)ncn3C(C)(C)C)cc1	-24	nt	-22	16µM*	?	-25
COc1ccc2[nH]cc(S(=O)(=O)c3ccc(F)cc3)c(=O)c2c1	8	-3%	-10	?	?	-5
